# Screens: PubChem, National Center for Advancing Translational Sciences (NCATS)
# nsP2pro inh = Primary qHTS for inhibitors of NSP2Pro chikungunya virus (CHIKV) | FRET peptide cleavage, nsP2pro, fluorescence 1 h | Potency, µM (top dose mostly 24.9 µM), for inactives: at the highest dose activity change, negative = inhibition, most hits filed as inhibitors | actives 1.1% (n = 31,000); also: nearly all actives have a fitted effect of over 60% in size
#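 FRET cleavage of 2.5 uM peptide 2 by 150 nM CHIKV protease domain at pH 8.0 (Tris, Tween 20). Compounds at 7 concentrations (up to 25 uM) preincubated 15 min. Fluorescence read after 1 h at room temperature.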
# nsP2 cell sec = Secondary cell base assay for inhibitors of NSP2Pro Chikungunya virus (CHIKV); AID 1964100, 2024; actives 10% (n = 450); cell-based CHIKV nsP2 protease reporter assay; Potency, µM (top dose mostly 51.1 µM), without a hit: at the highest dose activity change, negative = inhibition, hits mostly inhibitors; shares compounds with nsP2pro inh; also: nearly all actives have a fitted effect of over 70% in size
# CHIKV NSP2 FL = Selectivity profile for inhibitors of NSP2Pro chikungunya virus (CHIKV): Full length NSP2 enzyme counterscreen (CHIKV-NSP2); shares compounds with nsP2pro inh; Full-length CHIKV NSP2 protease enzymatic counterscreen; Potency, µM (doses to about 50.7 µM), without a hit: top-dose activity change, negative = inhibition, hits mostly inhibitors; actives 39% (n = 410); also: nearly all actives have a fitted effect of over 65% in size
# Furin counterscr = Selectivity profile for inhibitors of NSP2Pro chikungunya virus (CHIKV): Human furin counterscreen. Potency, µM (top dose mostly 50.6 µM), for the others: top-dose activity change, negative = inhibition, hits mostly inhibitors. Recombinant human furin enzymatic counterscreen, fluorogenic substrate. shares compounds with nsP2pro inh. actives 6% (n = 410)
# NS23 peptide cs = Selectivity profile for inhibitors of NSP2Pro chikungunya virus (CHIKV): Endogenous NS2/3 peptide Counterscreen | Potency, µM (titrated, usually from 51 µM), inactives show at the highest dose activity change, negative = inhibition, actives largely listed as inhibitors | actives 34% (n = 410) | Purified CHIKV nsP2 protease, endogenous NS2/3 peptide cleavage | shares compounds with nsP2pro inh; also: nearly all actives have a fitted effect of over 55% in size
# Papain cs = Selectivity profile for inhibitors of NSP2Pro chikungunya virus (CHIKV): Papain Counterscreen. shares compounds with nsP2pro inh. purified papain protease activity, enzymatic inhibition. Potency, µM (highest dose often 51 µM), without a hit: at the highest dose activity change, negative = inhibition, actives largely listed as inhibitors. actives 5% (n = 410)
# nsP2pro conf qHTS = Confirmatory qHTS for inhibitors of NSP2Pro chikungunya virus (CHIKV) | shares compounds with nsP2pro inh | CHIKV nsP2 protease enzymatic activity, qHTS | Potency, µM (doses to about 25.5 µM), without a hit: at the highest dose activity change, negative = inhibition, usual class: inhibitors | actives 43% (n = 410) | AID 1964105, 2024; also: nearly all actives have a fitted effect of over 75% in size
# HCV NS3 counter = Selectivity profile for inhibitors of NSP2Pro chikungunya virus (CHIKV): NS34A-HCV Counterscreen; Potency, µM (top dose mostly 50.9 µM), actives largely listed as inhibitors; HCV NS3/4A protease biochemical counterscreen; actives 20% (n = 410); shares compounds with nsP2pro inh; also: nearly all actives have a fitted effect of over 55% in size
# Numbers without * were called inactive; i = inactive; ? = inconclusive; / = no result shown; [ ] = dose if it differs, or a comment. The entries come from a sample that favours hits as a whole. Calls follow the shape of the full dose curve. % is scaled to controls: 0 for no effect and ±100 for the full control effect; potency is read from the fitted curve at half-maximal effect.
SMILES,nsP2pro inh,others
Cc1ccc(OCCn2c(CCNC(=O)c3cccnc3)nc3ccccc32)cc1,-14%,
N#Cc1ccc(O[C@@H]2CCOC[C@H]2NC(=O)CCCn2cncn2)cc1,-2%,
O=C(O)c1cccc(O)c1O,-21%,
Cc1ccc2c(c1)/C(=C\c1cc(Cl)c(O)c(Cl)c1)C(=O)N2,i,
O=C1C(Cc2ccc(O)cc2)N2C(=O)CCN(C(=O)NCc3ccccc3)C2CN1Cc1cccc2ccccc12 (stereo unspecified),0%,
CN1CCN2c3c(cccc31)[C@@H]1CN(CCCC(=O)c3ccc(F)cc3)CC[C@@H]12,-15%,
N#CNC(=O)c1ccc(-n2cccc2/C=C2\NC(=O)N(CC(=O)Nc3ccc(F)cc3)C2=O)cc1,0%,
CC(C)[C@@H]1C[C@@H]2C[C@@H](Nc3ccccn3)C[C@]2(c2ccccc2)CO1,-1%,
O=C(Nc1cccnc1)c1ccco1,2%,
Cc1ccnc(NC(=S)Nc2cccc(C(F)(F)F)c2)c1,2%,
CCNC(=O)c1ccc(-c2ccc3ncnc(NCCc4cnc[nH]4)c3c2)o1,-14%,
C[C@H](N)[C@H](O)c1ccc(O)c(O)c1,?,nsP2 cell sec=-65%;CHIKV NSP2 FL=?;Furin counterscr=-10%[17.3 µM];NS23 peptide cs=9µM*;Papain cs=-9%[17.2 µM];nsP2pro conf qHTS=?;HCV NS3 counter=0.052µM*
COC(=O)N1CCCCC12Cc1ccccc1NC2=O (stereo unspecified),-4%[39.2 µM],
CN1CCN(Cc2ccc(NC(=O)Nc3ccc(Oc4cc(NC(=O)C5CC5)ncn4)cc3)cc2C(F)(F)F)CC1,-14%,
CCn1ccnc1CNC(=O)c1cc(OC)ccc1OC1CCN(C(=O)C2CC2)CC1,i,
CNC1CCN(C(Cc2cccc(-c3ccncc3)c2)C(=O)c2sc3c(F)ccc(F)c3c2Cl)CC1 (stereo unspecified),/,nsP2 cell sec=?;CHIKV NSP2 FL=?;Furin counterscr=-11%;NS23 peptide cs=-23%;Papain cs=-8%;nsP2pro conf qHTS=34%;HCV NS3 counter=i
Cc1ccccc1OCc1nc(C2CN(C(=O)c3nccc4ccccc34)C2)no1,3%,
CC(O)c1ccc(-c2ccc3ncnc(N4CCOCC4)c3c2)o1 (stereo unspecified),10µM*,nsP2 cell sec=?;CHIKV NSP2 FL=16µM*;Furin counterscr=-8%;NS23 peptide cs=?;Papain cs=18%;nsP2pro conf qHTS=4%;HCV NS3 counter=21µM*
CN(C)c1cccc(-c2ncc(F)c(N3CCC(C(N)=O)CC3)n2)c1,?,nsP2 cell sec=50%;CHIKV NSP2 FL=3%;Furin counterscr=-2%;NS23 peptide cs=4%;Papain cs=-8%;nsP2pro conf qHTS=14%;HCV NS3 counter=i
NC(=O)[C@H]1C[C@@H](O)[C@H](O)[C@H]2[C@@H]1SC(=Nc1ccc(Cl)cc1)N2CC1CCCCC1,4%,
Cc1cccc(NC(=O)N[C@@H]2N=C(c3ccccc3)c3ccccc3N(C)C2=O)c1,?,nsP2 cell sec=15%;CHIKV NSP2 FL=?;Furin counterscr=-10%;NS23 peptide cs=?;Papain cs=-11%;nsP2pro conf qHTS=?;HCV NS3 counter=i
Cc1cc(C)nc(NC(=S)N2CCN(c3ccc4c(c3)OCO4)CC2)c1,4%,
O=C(c1ccoc1)N1CCC(Nc2cccn3ncnc23)CC1,-4%,
Cc1cc(C)nc(NC(=S)N2CCN(c3nccc(C(F)(F)F)n3)CC2)c1,-16%,
CC(C)=CCCC1(C)C=Cc2c(O)c3c(c(CC=C(C)C)c2O1)OC12C(=CC4CC1C(C)(C)OC2(C/C=C(/C)C(=O)O)C4=O)C3=O (stereo unspecified),?,nsP2 cell sec=?;CHIKV NSP2 FL=-6%;Furin counterscr=-13%;NS23 peptide cs=?;Papain cs=-19%;nsP2pro conf qHTS=?;HCV NS3 counter=i
SMILES,nsP2pro inh,others
CC(=O)Nc1cccc2c1c(Sc1ccc(Cl)cc1)c(C)n2CC(=O)O,9.9µM*,nsP2 cell sec=-17%;CHIKV NSP2 FL=1%;Furin counterscr=-3%;NS23 peptide cs=i;Papain cs=-11%;nsP2pro conf qHTS=-12%;HCV NS3 counter=i
CCCCCCCCCCCCCCCCCCCC(=O)O,?,nsP2 cell sec=-23%;CHIKV NSP2 FL=4.1µM*;Furin counterscr=-5%;NS23 peptide cs=-19%;Papain cs=21µM*;nsP2pro conf qHTS=2.8µM*;HCV NS3 counter=i
O=C(NC1CCN(Cc2cccc(-c3cccs3)c2)CC1)c1cccc(Cl)c1,i,
Cc1nn(CCC#N)c(C)c1[C@@H]1C=C[C@@H](NC(=O)c2cccs2)C1,?,nsP2 cell sec=4%
C=C1C[C@]23C[C@@]1(O)CC[C@H]2[C@@]12C=C[C@H](O)[C@@](C)(C(=O)O1)[C@H]2[C@@H]3C(=O)O,-12%,
Cc1nc(-c2ccccc2Br)cc([C@H]2CN3CC[C@H]2C[C@@H]3CNC(=O)NC2CCCCC2)n1,5µM*,nsP2 cell sec=-3%;CHIKV NSP2 FL=?;Furin counterscr=?;NS23 peptide cs=16µM*;Papain cs=0%;nsP2pro conf qHTS=8µM*;HCV NS3 counter=13µM*
CCOC(=O)c1c(C)[nH]c(CCC(=O)Nc2ccccc2C(F)(F)F)c1C,-24%,
COc1cccc(NC(=S)N2CCN(c3ncc(C(F)(F)F)cc3Cl)CC2)n1,-29%,
CC(C)(C)c1cc(C(=O)/C(C#N)=N/Nc2cccc(Cl)c2)no1,39%,
COC(=O)C1=COC(OC2OC(CO)C(O)C(O)C2O)C2C(C)CC(=O)C12O (stereo unspecified),-14%[10 µM],
Cc1cc2c(cc1C1(c3ccc(C(=O)O)cc3)CC1)C(C)(C)CCC2(C)C,-4%,
O=S(=O)(Cc1ccc(Cl)c(Cl)c1)Nc1nnc(-c2ccncc2)s1,-22%,
COc1ccccc1N1CCN(C(c2ccccc2)c2nnc(-c3ccccc3Cl)o2)CC1 (stereo unspecified),-10%,
Cc1ccc(CNc2ncnc3ccc(-c4ccc(CO)o4)cc23)o1,?,nsP2 cell sec=14%;CHIKV NSP2 FL=18%;Furin counterscr=-11%;NS23 peptide cs=i;Papain cs=46%;nsP2pro conf qHTS=8%;HCV NS3 counter=i
c1nc(N2CCC(N3CCCC3)CC2)c2cc(-c3ccc4c(c3)OCO4)ccc2n1,i,
O=c1c(Nc2ccc(Cl)c(Cl)c2)c(Nc2nnc(-c3ccncc3)s2)c1=O,i,
NC(=O)OCC(N)Cc1ccccc1 (stereo unspecified),-6%,
C1=C(c2cnc[nH]2)c2ccsc2CC1,?,nsP2 cell sec=5%;CHIKV NSP2 FL=85%;Furin counterscr=?;NS23 peptide cs=-12%;Papain cs=-1%;nsP2pro conf qHTS=40%;HCV NS3 counter=i
Brc1ccc(CN2CCc3nc(Nc4ccccc4)ncc3C2)s1,?,nsP2 cell sec=35%;CHIKV NSP2 FL=3%;Furin counterscr=-10%;NS23 peptide cs=2%;Papain cs=-14%;nsP2pro conf qHTS=-5%;HCV NS3 counter=i
